“And” between values parts separate entries of the source, which are not always exact repeats. Identical values can stand only once. Results filed as inconclusive are left out. The source made the active and inactive calls. Calls come from the whole dose curve; as a rule, active = well fitted curve in the direction sought with a large enough effect; inconclusive = small, poorly fitted or top-dose-only effect, or another doubt; inactive = no such curve, though single readings can be large; an effect the other way counts as inactive or inconclusive.
Columns and labels:
[1] = Viability qHTS for spleen associated tyrosine kinase inhibitor (SYKi) drug resistant MV4-11 cells (AID 1963824); note: potency is the fitted concentration of half-maximal effect; nearly all actives have a fitted effect of over 35% in size
In short: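 CellTiter-Glo luminescence, read 10 min after reagent addition, reports viability after a 72 hr compound exposure. Cells are an MV4-11 line made resistant to SYK inhibition, seeded at 500 per well onto compound-containing plates.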

[2] = Quantitative highthroughput screen to assess conditional lethalithy of NOMO1 cells grown in RPMI1640 with untreated serum (RPMI+s) (AID 1963876); note: nearly all actives have a fitted effect of over 35% in size; note: potency is the fitted concentration of half-maximal effect;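 for Viability: 100% = DMSO wells and 0% = empty wells without cells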
In short: (§1)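 Each medium arm—HPLM with 10% dialyzed FBS, or RPMI1640 with 5 mM glucose and 10% untreated or dialyzed FBS—was screened against an 11-point, 3-fold compound titration for 48 h at 37 °C, with CellTiter-Glo luminescence as endpoint.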

[3] = Quantitative highthroughput screen to assess conditional lethalithy of SEM cells grown in Human Plasma-Like Medium with dialyzed fetal bovine serum (HPLM+ds) (AID 1963882); note: nearly all actives have a fitted effect of over 35% in size; note: potency is the fitted concentration of half-maximal effect; for Viability: series mostly up to about 46 µM
In short: as §1

[4] = Quantitative highthroughput screen to assess conditional lethalithy of SEM cells grown in RPMI1640 with unreated serum (RPMI+s) (AID 1963883); note: nearly all actives have a fitted effect of over 35% in size; note: potency is the fitted concentration of half-maximal effect;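 for Viability: 100% = DMSO wells and 0% = empty wells without cells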
In short: as §1

[5] = Cellular viability qHTS for adrenocortical cancer (ACC) cell line SW-13 (AID 1963989); details: SW-13 ACC cells viability, CellTiter-Glo, 48 h; activity (max response): active compounds read low; note: nearly all actives have a fitted effect of over 65% in size; note: potency is the fitted concentration of half-maximal effect;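 for activity (max response): cells grown in serum-free medium with ITS supplement; % is set by controls: 0 for no effect and ±100 for the full control effect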
In short: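 Luminescent ATP read-out (CellTiter-Glo, 20 min at room temperature) measured metabolically competent SW-13 cells after 48 h compound treatment. Final concentrations spanned up to 46 uM; bortezomib served as positive control.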

[6] = Cellular viability qHTS for adrenocortical cancer (ACC) cell line NCI-H295R (AID 1963990); note: nearly all actives have a fitted effect of over 60% in size; note: potency is the fitted concentration of half-maximal effect
In short: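 IC50 and maximal efficacy derive from four-parameter logistic modelling of titration curves, with reads scaled between DMSO-only wells (0%) and doxorubicin hydrochloride (100% inhibition). Compounds spanned up to 46 uM over 48 h.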

[7] = Quantitative highthroughput screen to assess conditional lethalithy of NOMO1 cells grown in RPMI1640 with dialyzed fetal bovine serum (RPMI+ds) (AID 1963877); note: nearly all actives have a fitted effect of over 30% in size; note: potency is the fitted concentration of half-maximal effect;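 for Viability: series mostly up to about 46 µM; 100% = DMSO control wells and 0% = empty wells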
In short: as §1

[8] = Quantitative highthroughput screen to assess conditional lethalithy of NOMO1 cells grown in Human Plasma-Like Medium with dialyzed fetal bovine serum (HPLM+ds) (AID 1963878)
In short: as §1

[9] = Quantitative highthroughput screen to assess conditional lethalithy of P12 Ichikawa cells grown in RPMI1640 with untreated serum (RPMI+s) (AID 1963881); details: Potency: viability; note: nearly all actives have a fitted effect of over 35% in size; note: potency is the fitted concentration of half-maximal effect;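 for Viability: series mostly up to about 46 µM; 100% = DMSO wells and 0% = empty wells without cells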
In short: as §1

[10] = Quantitative highthroughput screen to assess conditional lethalithy of SEM cells grown in RPMI1640 with dialyzed fetal bovine serum (RPMI+ds) (AID 1963884); note: nearly all actives have a fitted effect of over 35% in size; note: potency is the fitted concentration of half-maximal effect;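 for Viability: series mostly up to about 46 µM; 100% = DMSO control wells and 0% = empty wells without cells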
In short: as §1

[11] = Quantitative highthroughput screen to assess conditional lethalithy of P12 Ichikawa cells grown in Human Plasma-Like Medium with dialyzed fetal bovine serum (HPLM+ds) (AID 1963879); details: Potency: viability; note: nearly all actives have a fitted effect of over 35% in size; note: potency is the fitted concentration of half-maximal effect; for Viability: series mostly up to about 46 µM
In short: as §1

[12] = Quantitative highthroughput screen to assess conditional lethalithy of P12 Ichikawa cells grown in RPMI1640 with dialyzed fetal bovine serum (RPMI+ds) (AID 1963880); details: Potency: P12-Ichikawa viability; note: nearly all actives have a fitted effect of over 35% in size; note: potency is the fitted concentration of half-maximal effect;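 for Viability: 100% = DMSO wells and 0% = empty wells on each plate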
In short: as §1

CN(C(=O)c1ccc(F)cc1C(F)(F)F)C1CCN(c2nnc(-c3ccnn3C)c3ccccc23)CC1
active: Potency [1] 18.4 µM
inactive: Potency [2] | Potency [3] | Potency [4] | activity (max response) [5] -13.3% | Potency [6]

Nc1nc(OCc2ccccc2)c2[nH]cnc2n1
active: Potency [1] 20.9 µM
inactive: Potency [7] | Potency [8] | Potency [9] | Potency [3] | Potency [4] | Potency [10] | activity (max response) [5] -9.18% | Potency [6]

CS(=O)(=O)c1ccc(-c2cnc(N)c(C(=O)Nc3ccccc3)n2)cc1
inactive: Potency [2]
active: Potency [1] 2.91 µM | Potency [9] 8330 nM | Potency [3] 8330 nM | Potency [4] 9350 nM | Potency [10] 8330 nM

Cn1c(=O)n(-c2ccc(C(C)(C)C#N)cc2)c2c3cc(-c4cnc5ccccc5c4)ccc3ncc21
active: Potency [1] 164 nM and 60.5 nM | Potency [7] 296 nM | Potency [11] 1050 nM | Potency [12] 1660 nM | Potency [9] 2090 nM | Potency [3] 235 nM | Potency [4] 166 nM | Potency [10] 372 nM | Potency [6] 75.1 nM

O=c1cc(-c2ccc(O)c(O)c2)oc2cc(O)cc(O)c12
inactive: Potency [7] | Potency [8] | Potency [11] | Potency [12] | Potency [9] | Potency [3] | Potency [4] | Potency [10] | Potency [6]
active: Potency [1] 7.42 µM

COc1ncc(-c2ccc3nccc(-c4ccnnc4)c3c2)cc1NS(=O)(=O)c1ccc(F)cc1F
active: Potency [1] 58 nM and 132 nM | Potency [2] 105 nM | Potency [12] 2090 nM | Potency [3] 469 nM | Potency [10] 372 nM | Potency [5] 1120 nM | Potency [6] 28.2 nM
